Wnt act – activators of Wnt/beta-catenin signaling; Wnt/beta-catenin reporter cell assay, activator, plate reader; activation, % at 9.35 µM; 300,000 tested, 1.2% active; in the data active means activation above about 30%, passing the limit was not always enough; inconclusive means no clear call, values can overlap the other calls;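 further: 0% = neutral control wells and 100% = positive control wells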
Rtt109 HAT inh – C. albicans Rtt109 histone acetyltransferase inhibition | Q5AAJ8 | purified Rtt109/Vps75, ThioGlo CoA-SH fluorescence, 4 h | inhibition, % at 34.9 µM | 330,000 tested, 0.16% active | AID 540336;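 active means inhibition of at least 50% in every replicate; inconclusive means best replicate reaches 50% inhibition but some replicates fall short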
Target sequence (Q5AAJ8 whole entry, looked up): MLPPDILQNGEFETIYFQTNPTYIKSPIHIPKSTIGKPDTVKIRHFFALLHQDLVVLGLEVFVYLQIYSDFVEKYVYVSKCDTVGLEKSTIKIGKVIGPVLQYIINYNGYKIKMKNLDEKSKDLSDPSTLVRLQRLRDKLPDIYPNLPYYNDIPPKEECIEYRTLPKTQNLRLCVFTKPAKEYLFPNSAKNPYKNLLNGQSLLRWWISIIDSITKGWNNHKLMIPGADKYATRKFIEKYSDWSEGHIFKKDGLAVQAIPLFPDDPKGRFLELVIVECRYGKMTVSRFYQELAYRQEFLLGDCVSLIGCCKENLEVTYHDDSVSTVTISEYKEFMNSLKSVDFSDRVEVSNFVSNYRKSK
C2C12 statin – suppressors of simvastatin-induced myotoxicity in C2C12 myotubes; ATP luminescence, 48 h; scaled: DMSO 0, geranylgeraniol control 100; rescue of ATP level, % at 7.49 µM; 330,000 tested, 0.78% active;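 active means mean ATP rescue above about 67%, or every replicate alone reaching that limit, limit read from the data, passing the limit was not always enough; inconclusive means no clear call, values can overlap the other calls; inactive means mean under the limit and some replicate under it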;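 further: myotubes were challenged with 10 µM simvastatin during compound exposure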
esBAF inh – SWI/SNF esBAF complex inhibition | mouse ES cells, Bmi1-luciferase knock-in reporter, 24 h; 100% = twice the neutral-well signal | reporter increase, % at 12.5 µM | 350,000 tested, 2% active | AID 602393; in the data active means activation above about 40%; inconclusive means no clear call, values can overlap the other calls;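 further: 0% = median of the plate's neutral control wells and 100% = double that signal; a rise in the Bmi1 reporter signal indicates esBAF inhibition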
MITF act – increases MITF-driven TRPM1 promoter luciferase signal | SK-MEL-5 TRPM1-promoter luciferase, 24 h; % of positive control, neutral wells = 0 | activation, % at 12.5 µM | 300,000 tested, 0.75% active;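 active means mean activation of at least 80% with every replicate also reaching 80%; inconclusive means mean reaches 80% but some replicate falls short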;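 further: 0% = neutral control wells and 100% = parthenolide positive control wells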
An asterisk follows results filed as active; ? = inconclusive; · = no result given. Most compounds without a hit are left out; they make up all but 3.1% or so of the library.

SMILES	Wnt act	Rtt109 HAT inh	C2C12 statin	esBAF inh	MITF act
Cc1ccc2nc(-c3ccc(NC(=O)C(C)N4C(=O)c5ccccc5C4=O)cc3)sc2c1 (configuration not stated)	·	-2	·	·	58
O=[N+]([O-])c1cccc(C=NN2CCCCCC2)c1	-2	-10	6	79*	52
COc1ccccc1NC(=O)N[C@@H]1CC[C@H](CCNS(=O)(=O)c2ccccc2)O[C@H]1CO	·	·	24	-11	·
O=C(C[C@H]1C=C[C@H](NS(=O)(=O)c2ccccc2)[C@@H](CO)O1)N1CCc2ccccc2C1	·	·	-1	1	·
C(=N\Nc1ccccc1)/c1ccc(N2CCOCC2)cc1	·	-3	-4	36	109*
O=C(N/N=C/c1ccccc1Cl)c1cccc(F)c1	40*	7	4	53*	?
CC(=O)Nc1ccc(NC(=O)c2ccc(COc3ccccc3)cc2)cc1	-1	18	1	-6	·
C=CCn1cccc(C(=O)Nc2ccc(F)cc2)c1=O	12	8	9	67*	56
CCOC(=O)c1cccc(NC(=O)c2cc3ccccc3o2)c1	7	2	-6	46*	·
O=[N+]([O-])c1ccc(N/N=C/c2cccs2)nc1	56*	7	·	·	109*
C[C@@H]1CCCCO[C@@H](CN(C)CC2CCCCC2)[C@H](C)CN([C@@H](C)CO)C(=O)c2cc(NC(=O)NC3CCCCC3)ccc2O1	·	·	-41	4	·
CNC(=O)COc1coc(CN2CCN(C(=O)c3ccco3)CC2)cc1=O	35*	1	4	-2	-2
Cc1cc(C)nc(Nc2n[nH]c(-c3ccccc3Br)n2)n1	·	0	-3	44*	·
C[C@H]1CN([C@@H](C)CO)C(=O)c2cc(NC(=O)Cc3ccccc3)ccc2O[C@@H]1CN(C)S(=O)(=O)c1ccc(Cl)cc1	·	·	-16	1	·
CCOc1ccc(/C=N/NC(=O)Nc2ccccc2)cc1	13	-2	·	·	122*
COc1ccc(NC(=O)N(C)C[C@H]2OCCCC[C@@H](C)Oc3ccc(N(C)C)cc3C(=O)N([C@@H](C)CO)C[C@H]2C)cc1	·	·	19	2	·
C(=N\n1cnnc1)/c1ccc(OCc2cccc3ccccc23)cc1	·	0	·	·	36
COCCN1CCN(C(=O)c2ccc3nc(Cc4ccc(OC)c(OC)c4)oc3c2)CC1	-3	-7	·	·	0
O=[N+]([O-])c1nn(-c2ccccc2)n(O)c1=NCc1ccc2c(c1)OCO2	-12	6	9	2	5
COC(=O)c1cc(-c2c(C)nn(-c3ccccc3)c2C)n[nH]1	·	-10	-11	64*	29
N#Cc1cc2c(nc1SCC1COc3ccccc3O1)CCC2 (configuration not stated)	·	-6	·	·	111*
N/C(=N\OC(=O)COc1cc(Cl)c(Cl)cc1Cl)c1ccncc1	4	·	·	·	·
CC1(C)Cc2c(sc(NC(=O)Cc3ccccc3)c2C#N)CO1	0	1	·	·	1
CC1CCCCC1N(C)C1CCN(C(=O)CNC(=O)/C=C/c2cccc(Cl)c2)CC1 (configuration not stated)	-1	51*	-212	0	6
CCNC(=O)[C@@H]1[C@@H](CO)[C@@H]2Cn3c(ccc(C4=CCCC4)c3=O)[C@H]1N2Cc1ccncc1	·	·	20	6	·
SMILES	Wnt act	Rtt109 HAT inh	C2C12 statin	esBAF inh	MITF act
O=c1c(-c2ccc(F)cc2)coc2cc(O)ccc12	·	-15	24	33	75
CCOCCCNC(=O)c1ccc(/C=C2\Oc3ccccc3N(C)C2=O)cc1	2	-3	-1	72*	20
COc1ccccc1Cc1c(-c2ccc(F)cc2)nc2ccc(Br)cn12	0	·	-25	35	·
CCOc1ccc(N(CC(=O)Nc2ccccc2)S(C)(=O)=O)cc1	·	1	·	·	3
COc1ccccc1Oc1ncnc2c1cnn2-c1ccccc1	10	-15	3	73*	91*
CCOP(=O)(OCC)c1nc(-c2cccc3ccccc23)oc1NCCc1ccc(OC)cc1	-6	-21	92*	-8	7
CCC(=O)Oc1c(S(=O)(=O)c2ccc(C)cc2)c(C)nn1C(C)(C)C	-1	-3	106*	-5	·
O=[N+]([O-])c1ccc(COn2nnc3ccccc32)cc1	1	-4	·	·	27
Cn1cc(CNCc2cn[nH]c2-c2ccc(F)cc2)c(-c2ccc3c(c2)OCCO3)n1	37*	·	·	·	-1
O=C(CCc1ccccc1)Nc1sc2c(c1C(=O)O)CCCC2	-2	·	·	·	·
O=C(Nc1ccc2ncccc2c1)Nc1ccc2ncccc2c1	12	14	-12	?	28
O=C(O)c1cnn(-c2nc(-c3ccc(Cl)cc3)cs2)c1C(F)(F)F	10	-2	6	76*	68
COc1ccc(C(=O)/C=C/c2cn(CC(O)CN3CCN(C)CC3)c3ccccc23)cc1OC (configuration not stated)	-8	3	·	·	·
CO[C@H]1CN(C)C(=O)c2ccc(NC(=O)Nc3ccccc3F)cc2OC[C@H](C)NC[C@H]1C	·	·	16	1	·
O=C(c1ccccc1)c1cnc(-c2ccccc2)s1	12	-3	·	·	39
O=[N+]([O-])c1ccc2oc(-c3ccccc3)nc2c1	-2	0	·	·	50
C[C@H](CO)N1C[C@H](C)[C@H](CN(C)C(=O)Cc2ccccc2)OCCCC[C@H](C)Oc2ccc(NC(=O)Nc3ccc(C(F)(F)F)cc3)cc2C1=O	·	·	97*	-3	·
CCCC(=O)Nc1nc2ccc(C(=O)OCC)cc2s1	20	0	0	65*	92*
